# Screens: PubChem, The Scripps Research Institute Molecular Screening Center
# Hits are enriched below; roughly 3.5% of the tested compounds scored in any of these assays.
# MITF primary: blocks human microphthalmia-associated transcription factor; inhibition, % at 2.6 µM; AID 1259374; O75030; AlphaScreen MITF homodimerization, bead proximity signal; 650,000 compounds, 0.91% hits; in the data active = inhibition above about 50%;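 also: 0% = vehicle wells with protein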
# TEAD-YAP inh: TEAD-YAP interaction inhibition | HEK-TIYL cells, TEAD-Gal4/YAP UAS-luciferase luminescence | inhibition, % at 9.12 µM | 640,000 compounds, 1.4% hits | AID 1259422; in the data active = inhibition above about 32%;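 also: 0% = median of test compound wells and 100% = reference inhibitor wells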
# GPR151 ag: activates the human receptor GPR151. Q8TDV0. PathHunter beta-arrestin GPR151 cells, luminescence. activation, % at 11.2 µM. 650,000 compounds, 1% hits. AID 1508602; in the data active = activation above about 4.9%;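 also: 0% = median of compound wells and 100% = cells with positive control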
# FBW7 act: activators of human E3 ligase FBW7; AlphaScreen FBW7–phospho-cyclin E peptide binding, activator screen; AID 1259310; 650,000 compounds, 0.13% hits; Q969H0; normalized activity (activation), % at 26.1 µM; in the data active = normalized activity above about 1.9%;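 also: purified mutant Fbw7 with reduced substrate affinity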
# GPR151 confirm: confirmation of human GPR151 activators | shares compounds with GPR151 ag | 6,700 tested, under 10 active | GPR151 PathHunter beta-arrestin cells, luminescence, 90 min; % of EA-reagent control over plate median | AID 1508609 | activation, % at 11.2 µM;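 active = mean percent activation across replicates above the confirmation screen cutoff of 4.91%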
# GPR119 ag: activates human GPR119 in a GPR151 counter-screen. shares compounds with GPR151 ag. GPR119 PathHunter beta-arrestin cells, luminescence, 90 min; 0 = compound-well median, 100 = enzyme-acceptor control. 6,700 compounds, 0.3% hits. activation, % at 11.2 µM. AID 1508611;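 active = mean percent activation in the counterscreen above 29.09%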;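 also: counterscreen on off-target GPR119 to flag nonselective hits from the GPR151 activator screen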
# * = called active by the depositor; / = no result given.
SMILES,MITF primary,TEAD-YAP inh,GPR151 ag,FBW7 act,GPR151 confirm,GPR119 ag
COc1ccc(S(=O)(=O)NCCOC23CC4CC(CC(C4)C2)C3)cc1C,1,-12,5.3*,0,0,4
COc1cc(OC)c(/C=N/N2CCN(Cc3cccc4ccccc34)CC2)c(OC)c1,12,13,1,-1,/,/
CCOc1ccc2ccccc2c1C(=O)NCc1cccs1,9,2,-1,1,/,/
COc1ccc(C(=O)N2CCN(Cc3cc(OC)c(O)c(OC)c3)CC2)cc1OC,37,2,1,0,/,/
O=C(OCCOc1ccccc1F)c1ccc(F)c(S(=O)(=O)N2CCOCC2)c1,7,-2,1,0,/,/
O=C(N/N=C/c1ccccc1O)c1ccc(Cl)cc1Cl,21,-36,5.1*,0,0,3
FC(F)(F)c1ccc(NC2CCCCC2)nc1,7,12,0,1,/,/
CC(=O)N1c2ccc(S(=O)(=O)N3CCCC3C(=O)Nc3nc(C)cs3)cc2CC1C (centres undefined),5,10,5.0*,0,0,2
Cc1cc(CNC2CCN(Cc3ccccc3)CC2)c(C)n1CC(C)C,49,-2,6.8*,0,1,13
CCOc1ccc(C(C)=O)cc1CSc1nnc(-c2ccccc2)o1,9,-9,-1,0,/,/
CCOC(=O)c1c(/N=C/c2c(O)n(-c3ccc(Cl)cc3)c(=O)[nH]c2=O)sc2c1CCCC2,16,0,3,0,/,/
CCOc1ccc(S(=O)(=O)NC2CCCCC2)cc1,12,4,5.3*,0,-1,-6
Cc1nc(C)n(-c2ccc(Nc3cc(-c4nn(-c5nccs5)cc4-c4ccccc4)ccn3)cc2)n1,3,11,0,0,/,/
O=C(CC1OCCN(Cc2ccccc2)C1=O)Nc1ccc2c(c1)OCO2 (centres undefined),21,3,9.9*,0,1,14
O=C1c2cccc([N+](=O)[O-])c2C(=O)N1c1ccc(Oc2ccc3ccccc3c2)cc1,1,14,0,0,/,/
O=C(CSc1nc2ccccc2o1)Nc1ccccc1C(F)(F)F,10,-17,5.2*,0,2,5
COc1ccc(CNCC2CCCO2)c(OC)c1OC (centres undefined),6,5,5.9*,0,0,7
CCOC(=O)c1sc2ncn(Cc3ccc(C(F)(F)F)cc3)c(=O)c2c1C,9,-3,6.2*,0,1,11
CCOc1cccc(C2CC(c3ccc(OC)cc3)=NC(c3ccc(C(=O)OC)cc3)N2)c1O (centres undefined),5,-22,-1,0,/,/
Cc1cc(N2CCOCC2)nc(N2CCN(C(=O)Cc3cccs3)CC2)n1,3,11,11*,0,-1,-3
O=C(Cc1cccc2ccccc12)Nc1nnc(-c2ccc3c(c2)OCCO3)o1,6,1,0,0,/,/
CCCCc1ccc(/C=N/NC(N)=O)s1,13,-3,-1,0,/,/
COc1ccccc1OCC(=O)Nc1ccc(S(=O)(=O)NC(C)=O)cc1,0,12,16*,0,-1,-9
CCCC(CCC)C(=O)Nc1cccnc1,-12,2,0,0,/,/
CC(C)=C/C(C)=N/Nc1ccc(S(N)(=O)=O)cc1[N+](=O)[O-],-3,4,4.9*,0,-1,-9
SMILES,MITF primary,TEAD-YAP inh,GPR151 ag,FBW7 act,GPR151 confirm,GPR119 ag
COc1ccc(NC(=O)CCNc2c(N3CCCC3)c(=O)c2=O)cc1,14,14,6.1*,1,0,-5
C=CCN1C(=O)C(CC(=O)Nc2cccc(C(C)=O)c2)SC1=Nc1ccc(OC)cc1 (centres undefined),-4,5,5.7*,0,0,0
CCOc1ccc(C(=O)NC2CC(C)(C)NC(C)(C)C2)cc1OCC,12,11,12*,0,-1,-10
Cc1cc(S(=O)(=O)N2CCCC(CNC(=O)c3cc4ccccc4[nH]3)C2)c(C)s1 (centres undefined),9,0,6.2*,0,0,-2
CC1=C(C(=O)OC(C)C)C(c2ccc(Cl)cc2)n2c(s/c(=C/c3cn(C)c4ccccc34)c2=O)=N1 (centres undefined),-4,6,-1,0,/,/
CC(=O)Nc1cccc(NC(=O)COc2cccc3ccc(N4CCCC4)nc23)c1,19,31,5.3*,0,0,7
